For 67 compounds, INHIBITION results are on record in ChEMBL document CHEMBL4513216, “Probing the Open Global Health Chemical Diversity Library for Multistage-Active Starting Points for Next-Generation Antimalarials” (ACS Infect Dis, 2020).

Hit rate of the full screen: of about 69,000 compounds, about 8,600 (12%) showed an effect of 50% or more. The sample holds strong results, similar compounds and a random draw of the others, so the mix is not that of the screen.

The test system of the assay is Plasmodium berghei. Briefly: Screen against P. berghei liver stage (PbLuc), transformed with Luciferase, at 10uM. Format: functional, HepG2. The following applies: tested at 10 uM.
As to `Cc1ccc(CNC(=O)c2nn(C)c3c2CS(=O)(=O)CC3)o1`, the INHIBITION is 30.8%.
As to `CN(CCOc1cccc(CNS(C)(=O)=O)c1)C1CCOCC1`, the INHIBITION turned out to be 39.5%.
In the case of `CN(C)C(=O)COCC1CN(Cc2ccco2)Cc2ncn(C)c21` (configuration not stated) it was 39.5%; in that of `Cc1cc(CN2CCCC2)cc(Oc2ccc(C(F)(F)F)cn2)c1`, 61.9%.
In the case of `O=C(CCCc1cn[nH]c1)N1C[C@@H](CN2CCOCC2)[C@@H](CO)C1`, the INHIBITION came to 2.3%.
`COc1cccc(CNc2c(C)cnc3c2c(=O)n(C)c(=O)n3C)c1`: the INHIBITION is listed as 48.1%.
`Cn1cnc(C(=O)N2CC3(CCN(S(=O)(=O)c4ccccc4)C3)C2)c1`: the INHIBITION is on record as -4.02%.
In the case of `CC(C)CNC(=O)CNC(=O)NC(C)COc1ccccc1F` (configuration not stated) it was -24.5%; in that of `c1cnc(N2CCO[C@H]3[C@H](OCC4CC4)CC[C@@H]32)nc1`, 21.6%.
For `NCCc1cc(N2CCOCC2)nc(NC2CC2)n1`, the INHIBITION turned out to be 18.25%.
Turning to `COc1ccc(-c2nnc(C(C)N3CCC4(CC3)OCCO4)o2)cc1` (configuration not stated), the INHIBITION is listed as 69.3%.
As to `CNS(=O)(=O)c1cccc(C(C)NCc2cccc(C)c2C)c1` (configuration not stated), the INHIBITION amounted to 52.6%.
Take `O=C(C1CC1)N1C[C@@H](F)[C@@H](OCc2nc3ccccc3o2)C1`: the INHIBITION is recorded as 13.1%.
`CCO[C@@H]1CCN(C(=O)c2cnc(C)cn2)[C@@H]1Cc1cnn(C)c1`: the INHIBITION is recorded as 53.2%.
On to `O=C(CC1C=CCC1)Nc1ncn(CC(=O)N2CCCCCC2)n1` (configuration not stated), for which the INHIBITION is given as 50.6%.
On to `CC(C)c1nn(C)c(N2CCOCC2)c1CNCCC(=O)N(C)C`, for which the INHIBITION is 24.95%.
The figure for `CCOc1ccc(CN(CCC#N)CCN2CCOCC2)cc1OC` is 55.4%.
As to `O=C(NC1CCC1)[C@H]1C[C@H]2CN(C(=O)Nc3ccc(F)cc3)C[C@@H]1O2`, the INHIBITION was 1.9%.
In the case of `NC(=O)C1CCCN1C(=O)c1cccc2c1OCO2` (configuration not stated) it was -27.3%.
The figure for `COCC1CN(C(=O)Cc2ccccn2)Cc2cn(CC3CC3)nc21` (configuration not stated) is -26%.
The figure for `OCc1ccc(CN(CCCn2ccnc2)Cc2cccnc2)o1` is 56%; for `Cc1ccc(C(=O)NCCN2CCOCC2)c(=O)[nH]1` it is -14.1%; for `CCC(=O)NCCc1cc(N2CCN(C(C)=O)CC2)nc(C2CC2)n1` it is 51.2%.
Regarding `c1ccc(Cc2noc(-c3ccc(NCC4CCCOC4)nc3)n2)cc1` (configuration not stated), the INHIBITION was determined as 18.8%.
The figure for `CC(C)NC(=O)[C@]12COC[C@H]1CN(Cc1cnn(C)c1)C2` is -1.36%; for `Cc1cc(C)n(CNc2nonc2C(N)=O)n1` it is 44.1%; for `Cn1ccnc1CN1C[C@H](N2CCOCC2)[C@@H]2OCCC[C@@H]21` it is 37.8%.
For the compound `COc1cccc(CCC(=O)Nc2c(C)nn(C)c2C)c1OC`, the INHIBITION is listed as 31%.
With `CCCOc1ccc(C(=O)N2CC[C@@H]3CC[C@H](C2)N3)cc1Cl`, the INHIBITION is listed as -4.4%.
In the case of `CCc1noc(CN2CCN(C(=O)N(C)C)CC2)n1`, the INHIBITION is given as -27.3%.
The figure for `O=C(NCc1ccnc(OCC2CC2)c1)C1Cc2ccccc2O1` (configuration not stated) is -39.6%.
Turning to `Fc1cnc(N2C[C@@H](OCC3CCOCC3)[C@H]3OCCC[C@H]32)nc1`, the INHIBITION is 44.4%.
In the case of `CNc1cc2c(nn1)CCN(C(=O)c1cc(F)cc(F)c1)C2`, the INHIBITION came out at 17.7%.
On to `Cc1ccc(N2CCCN(C(=O)C3CCCO3)CC2)nn1` (configuration not stated), for which the INHIBITION was -72.5%.
Consider `Cc1cccc(CN2CCC3(CCC(CC(=O)N(C)C)CC3)CC2)n1`, for which the INHIBITION stood at 23.1%.
The figure for `Cc1cc(C(F)(F)F)cc(N2C[C@@H](CN(C)CCO)[C@@H](CO)C2)n1` is 0.348%; for `COc1cccc(C(=O)N2CCN(C(=O)CCCn3ccnc3)CC2)c1` it is 40.9%; for `Cc1nc(CN(C)C2CCCN(Cc3noc(C4CC4)n3)C2)oc1C` (configuration not stated) it is 40.2%.
For `CC(=O)N1CC[C@@]2(O)CCCC[C@H]2[C@@H]1c1ccc2c(c1)OCO2`, the INHIBITION came to 52.1%.
As for `CNC(=O)Cc1n[nH]c(-c2cncc(Br)c2)n1`, the INHIBITION was found to be -6.61%.
For the compound `CC(C)n1cnc2c(-c3cccnc3)nc(C3CCNCC3)cc21`, the INHIBITION was 55.7%.
Consider `CN(CCc1ccncc1)CCc1nccs1`, for which the INHIBITION is given as 79.5%.
In the case of `Cc1nccc(N2CCN(C3CCOCC3)CC(C(=O)N(C)C)C2)n1` (configuration not stated) it was 25.8%.
Consider `CCC(CCNC(=O)c1cc(C2CC2)nc2c1cnn2C)n1cccn1` (configuration not stated), for which the INHIBITION worked out at 9.55%.
Consider `CCc1ncc2c(n1)CN(C(=O)c1c(C)[nH]c(C(C)=O)c1C)C2`, for which the INHIBITION is reported as 39.6%.
In the case of `N#Cc1ccc(OCCN2CCc3cncnc3C2)cc1` it was 9.54%; in that of `O=C(NCc1ccnc(OCC(F)(F)F)c1)NCC1COCCO1` (configuration not stated), 4.12%; in that of `O=C(c1ccccn1)N1CCC2(CC1)COC(COCC1CC1)C2` (configuration not stated), 23.5%.
Take `CC(C)n1cnnc1CN(C)C(=O)c1cnn2ccccc12`: the INHIBITION is 38.2%.
Regarding `Cc1noc(CN(Cc2cccc(C#N)c2)Cc2ccco2)n1`, the INHIBITION is given as -9.82%.
For the compound `CC(C)n1cc(C(=O)NCCc2cn3ccsc3n2)cn1`, the INHIBITION worked out at 8.48%.
Consider `CCc1cccc(NC(=O)CCC(=O)N(C)Cc2nc(C)c[nH]2)c1`, for which the INHIBITION came to 12.8%.
Regarding `CCCc1nc2c(c(C)c(C)n2Cc2ccccn2)c(N)c1CC`, the INHIBITION was determined as 68.1%.
Take `Cc1ncsc1CN1Cc2cn(C)nc2C(COCC2CC2)C1` (configuration not stated): the INHIBITION is recorded as 43.9%.
On to `O=C(NC1CC1)c1cc(NC(=O)N2CCSCC2)ccc1Cl`, for which the INHIBITION came out at 57.6%.
On to `COCCO[C@H]1CCN(Cc2cccnc2)[C@H]1Cc1cccnc1`, for which the INHIBITION is recorded as -31%.
Take `O=C(c1ccc(F)cc1)N1CCC2(CCCN2CC2CC2)CC1`: the INHIBITION was determined as 26.6%.
Regarding `COC(=O)c1cnc(C(=O)N(c2ccc(OC)c(F)c2)C(C)C)cn1`, the INHIBITION is -54.5%.
In the case of `O=C(c1ccncc1)N1CCC(c2nc(O)cc(-c3cccnc3)n2)C1` (configuration not stated) it was 48.9%.
As for `CC[C@@H]1N(Cc2ccsc2)CCC[C@]12CCC(=O)N2C`, the INHIBITION came to 23.2%.
On to `Cc1cc(C)cc(C(=O)N2CCN(C(=O)N(C)C)CC2(C)C)c1`, for which the INHIBITION is listed as 18.6%.
On to `O=C1CCNc2ccc(F)cc2CN1Cc1ccco1`, for which the INHIBITION is on record as 1.8%.
As to `c1ncn(CC2CCCCN2Cc2cn3ccsc3n2)n1` (configuration not stated), the INHIBITION is reported as 25.45%.
Consider `CSC(C)C(=O)NCCC(=O)N1CCN(c2ccccn2)CC1` (configuration not stated), for which the INHIBITION was 39.2%.
`O=C1CCOC[C@]2(CN(Cc3ccccc3)C[C@H]2c2ccccc2F)N1`: the INHIBITION came out at 23.9%.
On to `CC(=O)c1c(C)nn(S(=O)(=O)c2ccc(C)c(C)c2)c1C`, for which the INHIBITION was determined as 4.97%.
The figure for `COCCCN1CCC(C(=O)c2cc(F)ccc2F)CC1` is 56.4%.
